Measured values as given in PubChem BioAssay (NCI).
About 83,000 compounds went through this panel and 20% of them were active in at least one assay; those are over-represented in the sample as a whole.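 Percent growth is the endpoint: 0 to 100 indicates growth inhibition (40 means 60% inhibition), 0 means no net growth, and negative values indicate cell death.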 A number with no mark means an inactive call. The source made the active and inactive calls. Rule for the calls: active = growth percent below 10; inactive = the rest.

Tested on: TK-10 renal
Assay: NCI-60 one-dose screen, 48 h (100 = growth as untreated, 0 = no growth, -100 = all killed)
Conditions: 10 µM unless noted

| Compound | growth |
| --- | --- |
| Nc1nc2ccc(CNc3ccc(C(=O)NC(CC(=O)O)C(=O)O)cc3)cc2c(=O)[nH]1 (centres undefined) | 82% |
| Cc1cn(C2CC(F)C(CO)O2)c(=O)[nH]c1=O (centres undefined) | 91.9% |
| CN(C)C(=O)Nc1nc2cc(Cl)c(Cl)cc2[nH]1 | 30.7% |
| Cc1cccc(NC(=O)CCc2ccc(N3C(N)=NC(N)=NC3(C)C)cc2)c1 | 82.5% |
| COc1cc(/C=C/C(=O)c2c(C)[n+]([O-])c3ccccc3[n+]2[O-])ccc1O | 55.9% |
| CCC1CN2C(=N1)c1ccccc1-c1cc(Cl)ccc12 (centres undefined) | 34.7% |
| CC(C(C(=O)N1CCCCC1)N1CCCCC1)N1CCCCC1 (centres undefined) | 101% |
| NC(CSC(c1ccccc1)(c1ccccc1)c1ccc(F)cc1)C(=O)O (centres undefined) | 64.8% |
| CS(=O)(=O)OCC(COS(C)(=O)=O)C(c1ccccc1)c1ccccc1 | 110% |
| S=c1ssnc1-c1ccccn1 | 40.1% |
| O=C(Cn1c2ccccc2c2ccncc21)N/N=C/c1cc(O)c(O)c(O)c1 | 107% |
| CN(C)c1ccc(/C=N/N=C(N)N)cc1 | 106% |
| Cc1cc2c(cc1C)N(C(=O)CCl)CCN2C(=O)CCl | -96.9% (active) |
| O=C(O)c1cc2ccccc2cc1Nc1ccccc1 | 127% |
| O=C(Nc1ccccc1Cl)c1c[nH]c(=O)c(-c2ccc(N3CCCOC4(CC4)C3)cc2)c1 | 52.4% |
| Clc1ccc2c(c1)nnn1c3ncccc3c(Br)c21 | 78.8% |
| Cc1nssc1=S | 96.4% |
| FC(F)(F)c1cn(CC2CNC2)c2ncnc(Cl)c12 | 104% |
| CN1CCN(Cn2nc(-c3cc(Cl)cc(Cl)c3Cl)n(/N=C/c3ccc(Cl)cc3)c2=S)CC1 | 94.6% |
| NC(N)=N/N=C/c1ccc([N+](=O)[O-])cc1 | 112% |
| CC1=C2C(=C[C@@](C)(CO)[C@@H]2OC(=O)N(C)CCN(C)C(=O)OC(C)(C)C)C(=O)[C@](C)(O)C12CC2 | 68.1% |
| Nc1nc(=S)ss1 | 108% |
| COC(=O)c1oc2c(C(C)=O)c(OCCN3CCCCC3)ccc2c1C | 92.1% |
| Cc1cc[n+](CCCC[n+]2ccc(C)cc2)cc1 | 107% |
